Inconclusive results are not listed. Activity calls are given as the source filed them. Unless noted, calls follow the shape of the dose curve; as a rule, active = well fitted curve in the direction sought with a large enough effect in the repeat runs; inconclusive = weak or mixed curves; inactive = no such curve, though single readings can be large; an effect the other way counts as inactive or inconclusive.
Key:
[1] = Human pregnane X receptor (PXR) small molecule agonists, qHTS cell viability counter screen (AID 1346977); also: nearly all actives have a fitted effect of over 50% in size
Outline: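 Fluorescence read-out (CellTiter-Fluor) of viability in PXR-Luc HepG2 cells, multiplexed with the luciferase agonist read. Compounds in DMSO added after 5hr plating; 24hr total exposure at 37C, 5% CO2.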

[2] = Caspase-3/7 induction in HepG2 cells by small molecules, qHTS assay (AID 1346978); also: nearly all actives have a fitted effect of over 15% in size
Outline: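 Caspase-3/7 induction was measured by Caspase-Glo 3/7 luminescence (30 min, room temperature) after a 17 hr compound exposure of wild-type HepG2 cells seeded at 2,000 per well and pre-incubated 5 hr.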

[3] = Caspase-3/7 induction in CHO-K1 cells by small molecules, qHTS cell viability counter screen (AID 1346979); also: nearly all actives have a fitted effect of over 35% in size
Outline: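 CHO-K1 wt, 1,500 cells/well; 5hr pre-incubation 37C/5% CO2; compound pin transfer (DMSO); 16hr exposure; CellTiter-Fluor added, 1hr, fluorescence read.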

[4] = Caspase-3/7 induction in CHO-K1 cells by small molecules, qHTS assay (AID 1346980); also: nearly all actives have a fitted effect of over 15% in size
Outline: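 Luminescent Caspase-Glo 3/7 read (30min, room temperature) quantified apoptosis induction. Cells were wild-type CHO-K1, treated with compound for 17hr at 37 C and 5% CO2.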

[5] = Caspase-3/7 induction in HepG2 cells by small molecules, qHTS cell viability counter screen (AID 1346981); also: series mostly up to about 92 µM; nearly all actives have a fitted effect of over 30% in size
Outline: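 Wild-type HepG2 cells, 2,000/well, settled 5 hr at 37 C, 5% CO2 before compound addition. Viability read by CellTiter-Fluor fluorescence, reagent added after 16 hr compound exposure, then 1 hr at 37C, in the same wells as the caspase read.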

[6] = molecular target: Nuclear receptor subfamily 1 group I member 2 (Homo sapiens) (UniProt O75469); test: Human pregnane X receptor (PXR) small molecule agonists, qHTS assay (AID 1346982); also: nearly all actives have a fitted effect of over 35% in size; also: potency is read from the fitted curve at half-maximal effect
Outline: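 PXR-Luc HepG2 reporter cells (CYP3A4-driven luciferase) in 5% charcoal-stripped FBS medium, plated 5 h before compound addition, then treated 24 h at 37C. Luciferase read by ONE-Glo luminescence after 30 min at room temperature.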

[7] = molecular target: Nuclear receptor subfamily 1 group I member 2 (Rattus norvegicus) (UniProt Q9R1A7); test: Rat pregnane X receptor (rPXR) activation by small molecules, qHTS assay (AID 1346983); conditions: rPXR luciferase reporter cells, One-Glo luminescence, 24 h; active compounds read high; also: nearly all actives have a fitted effect of over 20% in size
Outline: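 Luminescent readout (One-Glo luciferase, 30 min room temperature) followed 24 hr compound treatment at 37 C of rPXR cells plated 2,000 per well and preincubated 5hr; qHTS format with compounds delivered in DMSO.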

[8] = molecular target: Nuclear receptor subfamily 1 group I member 2 (Homo sapiens) (UniProt O75469); test: CYP3A4 induction through human pregnane X receptor (PXR) by small molecules, qHTS assay (AID 1346984); also: nearly all actives have a fitted effect of over 40% in size
Outline: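 DPX-2 HepG2 cells carrying a PXR response element and CYP3A4-promoter luciferase construct, treated with compounds 24 hr at 37C. Then P450-Glo CYP3A4 Luciferin-IPA substrate (3uM final) for 3 hr at 37C, One-Glo added, luminescence read.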

[9] = molecular target: Nuclear receptor subfamily 1 group I member 2 (Homo sapiens) (UniProt O75469); test: Human pregnane X receptor (PXR) activation by small molecules, qHTS assay (AID 1346985); also: nearly all actives have a fitted effect of over 40% in size
Outline: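 DPX-2 cells (HepG2 co-transfected with a PXR response element and a CYP3A4-promoter luciferase construct) were seeded at 2,000 per well, rested 5 hr at 37C, then exposed to DMSO-dissolved compounds for 24 hr. Activation was read as luciferase luminescence.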

[10] = molecular target: Acetylcholinesterase (Homo sapiens) (UniProt P22303); test: Acetylcholinesterase (AChE) small molecule antagonists: colormetric cell-based qHTS assay (AID 1347395; calls by dose curve; also: nearly all actives have a fitted effect of over 30% in size)
Outline: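 SH-SY5Y cells; cpd 30 min 37 C; + DTNB/acetylthiocholine, 90 min 37 C; colorimetric thiocholine read; qHTS.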

[11] = molecular target: Acetylcholinesterase (Homo sapiens) (UniProt P22303); test: Acetylcholinesterase (AChE) small molecule antagonists: enzyme-based qHTS assay (AID 1347397; calls by dose curve; also: nearly all actives have a fitted effect of over 55% in size); conditions: Potency: AChE enzyme activity inhibition; outcome: AChE enzyme activity inhibition
Outline: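 Absorbance-based detection of thiocholine with DTNB served as the read-out. Recombinant human AChE was exposed to compound for 30 min at RT before a 10 min RT incubation with acetylthiocholine.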

[12] = molecular target: Acetylcholinesterase (Homo sapiens) (UniProt P22303); test: Acetylcholinesterase (AChE) small molecule antagonists: enzyme-based qHTS assay with human liver microsomes (AID 1347399; calls by dose curve; also: nearly all actives have a fitted effect of over 60% in size); conditions: Potency: qHTS inhibition; outcome: qHTS inhibition
Outline: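 Recombinant human AChE (50 mU/mL in the enzyme mix) and human liver microsomes (0.25 mg/mL final) were preincubated with compound and NADPH (0.25 mg/mL final) for 30 min at 37 C. Acetylthiocholine/DTNB was then added; thiocholine was read colorimetrically after 10 min at room temperature.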

[13] = molecular target: Cytochrome P450 2D6 (Homo sapiens) (UniProt P10635); test: Cytochrome P450 Family 2 Subfamily D Member 6 (CYP2D6) small molecule antagonists: luciferase reporter qHTS assay (AID 1671196); also: nearly all actives have a fitted effect of over 50% in size; also: potency is read from the fitted curve at half-maximal effect; as to activity change, negative = inhibition: series mostly up to about 120 µM
Outline: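 Cell-free P450-Glo system: CYP2D6 with proluciferin substrate was pre-incubated with compound for 10 min, then reacted with NADPH regeneration for 1 h at room temperature. Luciferin product was detected after 20 min, and data were reported as relative luminescence units.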

[14] = molecular target: Cytochrome P450 2C19 (Homo sapiens) (UniProt P33261); test: Cytochrome P450 Family 2 Subfamily C Member 19 (CYP2C19) small molecule antagonists: luciferase reporter qHTS assay (AID 1671197); also: nearly all actives have a fitted effect of over 65% in size; also: potency is read from the fitted curve at half-maximal effect; as to activity change, negative = inhibition: series mostly up to about 120 µM
Outline: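 P450-Glo CYP2C19 screening system; proluciferin substrate; DMSO compound stocks; 10 min RT preincubation; NADPH regeneration, 1 h at 37C; luciferin detection reagent, 20 min RT; luminescence as RLU.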

[15] = molecular target: Cytochrome P450 2C9 (Homo sapiens) (UniProt P11712); test: Cytochrome P450 Family 2 Subfamily C Member 9 (CYP2C9) small molecule antagonists: luciferase reporter qHTS assay (AID 1671198); also: nearly all actives have a fitted effect of over 50% in size; also: potency is read from the fitted curve at half-maximal effect; as to activity change, negative = inhibition: series mostly up to about 120 µM
Outline: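 Enzyme-substrate mix preincubated with compound 10 min at room temperature; reaction started with NADPH regeneration solution, 1 h 37C. Luminescent luciferin product read after 20 min detection reagent.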

[16] = molecular target: Voltage-gated inwardly rectifying potassium channel KCNH2 (Homo sapiens) (UniProt Q12809); test: Human Ether-a-go-go-Related Gene (hERG) channel small molecule antagonists: fluorescence cell-based qHTS assay (AID 1671200);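 also: hERG-expressing U2OS cells given a thallium stimulus after FluxOR II dye loading; series mostly up to about 77 µM; nearly all actives have a fitted effect of over 50% in size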
Outline: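 Read-out: thallium influx as a surrogate for potassium, tracked as fluorescence (480 nm ex/540 nm em) every second for 2 min after Stimulus Buffer addition in dye-loaded hERG-U2OS cells.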

[17] = molecular target: Cytochrome P450 3A4 (Homo sapiens) (UniProt P08684); test: Cytochrome P450 Family 3 Subfamily A Member 4 (CYP3A4) small molecule antagonists: luciferase reporter qHTS assay (AID 1671201); also: nearly all actives have a fitted effect of over 50% in size; also: potency is read from the fitted curve at half-maximal effect; as to activity change, negative = inhibition: series mostly up to about 120 µM
Outline: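 Luminescent readout (RLU) proportional to CYP3A4 activity, from luciferin generated off a proluciferin substrate. Enzyme–substrate mix plus compound 10 min at room temp, NADPH regeneration 1 h, detection reagent 20 min.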

[18] = molecular target: Acetylcholinesterase (Homo sapiens) (UniProt P22303); test: Acetylcholinesterase (AChE) small molecule antagonists: fluorescence cell-based qHTS assay (AID 1347398; calls by dose curve; also: nearly all actives have a fitted effect of over 50% in size); conditions: Potency: AChE activity; outcome: AChE activity
Outline: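 Fluorimetric cell-based assay: intact SH-SY5Y cells, 30 min compound preincubation at 37 C, acetylthiocholine substrate with thiol probe Thiolite Green, 40 min RT development, fluorescence 490/520 nm.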

[19] = molecular target: Cytochrome P450 1A2 (Homo sapiens) (UniProt P05177); test: Cytochrome P450 Family 1 Subfamily A Member 2 (CYP1A2) small molecule antagonists: luciferase reporter qHTS assay (AID 1671199); also: nearly all actives have a fitted effect of over 50% in size; also: potency is read from the fitted curve at half-maximal effect; as to activity change, negative = inhibition: series mostly up to about 120 µM
Outline: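 P450-Glo CYP1A2 enzyme–proluciferin substrate mix with compound 10 min at room temperature, then NADPH regeneration 1 h at room temperature. Luciferin detection reagent added, luminescence read after 20 min; furafylline positive control.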
% is scaled to controls: 0 for no effect and ±100 for the full control effect.

Sequence of Nuclear receptor subfamily 1 group I member 2 (Rattus norvegicus) (Q9R1A7 whole entry, looked up): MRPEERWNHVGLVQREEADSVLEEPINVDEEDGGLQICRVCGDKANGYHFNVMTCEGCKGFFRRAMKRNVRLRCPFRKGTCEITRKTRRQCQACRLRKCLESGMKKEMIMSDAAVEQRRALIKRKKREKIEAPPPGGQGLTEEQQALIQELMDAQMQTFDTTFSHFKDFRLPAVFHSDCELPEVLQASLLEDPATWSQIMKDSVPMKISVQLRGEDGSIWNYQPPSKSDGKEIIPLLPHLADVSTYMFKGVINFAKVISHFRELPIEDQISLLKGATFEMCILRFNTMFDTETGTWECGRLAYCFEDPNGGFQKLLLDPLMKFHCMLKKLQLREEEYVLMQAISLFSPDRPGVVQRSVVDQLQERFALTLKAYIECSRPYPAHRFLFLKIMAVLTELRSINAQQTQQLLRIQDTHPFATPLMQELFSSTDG
Sequence of Cytochrome P450 1A2 (Homo sapiens) (P05177 whole entry, looked up): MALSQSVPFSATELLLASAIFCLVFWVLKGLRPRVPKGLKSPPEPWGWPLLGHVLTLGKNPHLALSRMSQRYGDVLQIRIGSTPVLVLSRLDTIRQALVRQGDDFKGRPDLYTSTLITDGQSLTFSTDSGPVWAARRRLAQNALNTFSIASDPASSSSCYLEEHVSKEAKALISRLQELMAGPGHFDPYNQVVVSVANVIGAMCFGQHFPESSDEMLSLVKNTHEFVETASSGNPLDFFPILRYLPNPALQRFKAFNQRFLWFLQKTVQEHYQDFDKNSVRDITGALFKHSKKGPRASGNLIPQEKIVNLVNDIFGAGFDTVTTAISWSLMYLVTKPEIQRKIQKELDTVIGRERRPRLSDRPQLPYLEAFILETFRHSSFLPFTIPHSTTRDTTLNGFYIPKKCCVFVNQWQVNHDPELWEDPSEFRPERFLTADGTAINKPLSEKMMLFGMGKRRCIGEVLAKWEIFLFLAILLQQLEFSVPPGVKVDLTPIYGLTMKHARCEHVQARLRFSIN
Sequence of Cytochrome P450 2C19 (Homo sapiens) (P33261 whole entry, looked up): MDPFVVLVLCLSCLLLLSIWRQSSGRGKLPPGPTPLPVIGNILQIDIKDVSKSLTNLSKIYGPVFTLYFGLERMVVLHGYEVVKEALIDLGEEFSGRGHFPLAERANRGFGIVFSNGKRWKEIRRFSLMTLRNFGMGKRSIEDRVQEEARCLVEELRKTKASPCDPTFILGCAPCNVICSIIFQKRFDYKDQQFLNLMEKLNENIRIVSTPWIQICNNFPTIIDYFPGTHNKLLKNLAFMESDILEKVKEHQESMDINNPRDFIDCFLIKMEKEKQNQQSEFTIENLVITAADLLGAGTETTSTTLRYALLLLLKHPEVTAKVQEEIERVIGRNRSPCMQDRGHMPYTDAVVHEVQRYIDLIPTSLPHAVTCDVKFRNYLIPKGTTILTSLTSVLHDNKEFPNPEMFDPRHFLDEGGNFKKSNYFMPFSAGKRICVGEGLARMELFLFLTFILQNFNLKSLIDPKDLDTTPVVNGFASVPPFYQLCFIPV
Sequence of Cytochrome P450 3A4 (Homo sapiens) (P08684 whole entry, looked up): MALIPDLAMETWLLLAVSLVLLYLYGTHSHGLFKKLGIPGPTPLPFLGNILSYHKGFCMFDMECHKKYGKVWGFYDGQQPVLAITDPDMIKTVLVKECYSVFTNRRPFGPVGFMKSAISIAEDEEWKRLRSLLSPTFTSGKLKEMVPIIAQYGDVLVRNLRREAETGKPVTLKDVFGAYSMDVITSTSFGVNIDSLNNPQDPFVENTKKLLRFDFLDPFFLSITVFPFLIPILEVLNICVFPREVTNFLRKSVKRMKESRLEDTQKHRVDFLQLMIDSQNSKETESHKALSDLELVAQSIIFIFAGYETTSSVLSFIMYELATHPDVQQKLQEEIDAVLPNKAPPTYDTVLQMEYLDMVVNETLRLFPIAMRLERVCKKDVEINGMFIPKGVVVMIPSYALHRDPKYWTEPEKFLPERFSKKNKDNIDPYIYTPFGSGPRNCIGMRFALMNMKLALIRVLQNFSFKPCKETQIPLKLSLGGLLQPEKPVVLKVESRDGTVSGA
Sequence of Voltage-gated inwardly rectifying potassium channel KCNH2 (Homo sapiens) (Q12809 whole entry, looked up): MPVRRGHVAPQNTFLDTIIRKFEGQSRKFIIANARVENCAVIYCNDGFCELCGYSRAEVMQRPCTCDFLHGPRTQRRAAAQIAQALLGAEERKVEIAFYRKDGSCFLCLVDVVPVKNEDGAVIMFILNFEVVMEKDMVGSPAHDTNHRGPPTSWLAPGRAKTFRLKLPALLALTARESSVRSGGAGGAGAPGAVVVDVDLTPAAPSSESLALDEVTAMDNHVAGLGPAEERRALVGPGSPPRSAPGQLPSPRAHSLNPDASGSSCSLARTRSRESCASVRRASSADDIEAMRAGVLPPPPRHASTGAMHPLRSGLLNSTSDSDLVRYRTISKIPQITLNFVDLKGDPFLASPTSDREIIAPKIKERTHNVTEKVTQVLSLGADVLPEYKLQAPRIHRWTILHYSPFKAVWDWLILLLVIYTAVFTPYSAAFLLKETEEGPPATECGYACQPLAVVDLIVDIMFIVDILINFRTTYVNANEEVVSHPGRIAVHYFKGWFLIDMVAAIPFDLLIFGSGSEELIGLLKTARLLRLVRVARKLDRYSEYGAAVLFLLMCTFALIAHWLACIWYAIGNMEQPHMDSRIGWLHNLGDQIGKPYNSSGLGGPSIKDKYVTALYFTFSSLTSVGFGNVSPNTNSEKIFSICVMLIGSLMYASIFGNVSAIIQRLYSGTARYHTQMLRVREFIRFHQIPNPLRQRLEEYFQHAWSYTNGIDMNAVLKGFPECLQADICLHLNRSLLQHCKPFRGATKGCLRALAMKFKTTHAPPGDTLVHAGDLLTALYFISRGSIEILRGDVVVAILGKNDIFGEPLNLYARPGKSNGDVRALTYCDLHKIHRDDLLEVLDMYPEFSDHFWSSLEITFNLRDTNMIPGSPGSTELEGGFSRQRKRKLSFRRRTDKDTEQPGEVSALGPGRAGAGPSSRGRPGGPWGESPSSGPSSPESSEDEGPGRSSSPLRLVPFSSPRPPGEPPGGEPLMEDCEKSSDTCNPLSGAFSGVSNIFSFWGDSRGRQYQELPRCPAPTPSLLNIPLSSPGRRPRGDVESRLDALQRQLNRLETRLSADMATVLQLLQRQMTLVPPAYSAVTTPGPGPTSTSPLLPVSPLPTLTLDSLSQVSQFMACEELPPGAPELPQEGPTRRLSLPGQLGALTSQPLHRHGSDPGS
Sequence of Cytochrome P450 2C9 (Homo sapiens) (P11712 whole entry, looked up): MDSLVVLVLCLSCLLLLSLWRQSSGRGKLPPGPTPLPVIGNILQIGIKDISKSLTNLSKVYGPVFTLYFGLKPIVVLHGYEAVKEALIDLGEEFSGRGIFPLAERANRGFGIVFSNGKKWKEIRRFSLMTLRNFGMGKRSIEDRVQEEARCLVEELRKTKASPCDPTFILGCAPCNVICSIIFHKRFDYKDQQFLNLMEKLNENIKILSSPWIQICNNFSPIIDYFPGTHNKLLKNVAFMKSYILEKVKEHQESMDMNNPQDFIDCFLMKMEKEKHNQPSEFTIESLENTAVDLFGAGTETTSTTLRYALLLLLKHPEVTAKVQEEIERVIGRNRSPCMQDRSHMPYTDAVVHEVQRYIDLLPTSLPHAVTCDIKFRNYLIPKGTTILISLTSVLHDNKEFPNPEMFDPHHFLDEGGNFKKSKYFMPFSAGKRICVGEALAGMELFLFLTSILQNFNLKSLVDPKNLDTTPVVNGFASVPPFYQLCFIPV
Sequence of Cytochrome P450 2D6 (Homo sapiens) (P10635 whole entry, looked up): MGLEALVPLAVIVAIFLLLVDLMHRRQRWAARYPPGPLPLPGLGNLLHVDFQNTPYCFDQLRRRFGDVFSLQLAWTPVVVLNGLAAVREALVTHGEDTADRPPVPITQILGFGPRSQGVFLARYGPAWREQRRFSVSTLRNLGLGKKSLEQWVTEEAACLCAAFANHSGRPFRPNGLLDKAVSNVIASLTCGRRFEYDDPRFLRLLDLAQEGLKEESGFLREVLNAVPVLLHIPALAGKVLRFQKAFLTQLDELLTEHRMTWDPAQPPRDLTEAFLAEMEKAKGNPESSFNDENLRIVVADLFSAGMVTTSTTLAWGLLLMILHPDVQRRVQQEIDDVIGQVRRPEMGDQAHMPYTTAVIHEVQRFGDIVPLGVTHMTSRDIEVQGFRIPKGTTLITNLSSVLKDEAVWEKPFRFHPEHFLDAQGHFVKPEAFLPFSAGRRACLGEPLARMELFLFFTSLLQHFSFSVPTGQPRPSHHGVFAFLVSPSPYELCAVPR
Sequence of Acetylcholinesterase (Homo sapiens) (P22303 whole entry, looked up): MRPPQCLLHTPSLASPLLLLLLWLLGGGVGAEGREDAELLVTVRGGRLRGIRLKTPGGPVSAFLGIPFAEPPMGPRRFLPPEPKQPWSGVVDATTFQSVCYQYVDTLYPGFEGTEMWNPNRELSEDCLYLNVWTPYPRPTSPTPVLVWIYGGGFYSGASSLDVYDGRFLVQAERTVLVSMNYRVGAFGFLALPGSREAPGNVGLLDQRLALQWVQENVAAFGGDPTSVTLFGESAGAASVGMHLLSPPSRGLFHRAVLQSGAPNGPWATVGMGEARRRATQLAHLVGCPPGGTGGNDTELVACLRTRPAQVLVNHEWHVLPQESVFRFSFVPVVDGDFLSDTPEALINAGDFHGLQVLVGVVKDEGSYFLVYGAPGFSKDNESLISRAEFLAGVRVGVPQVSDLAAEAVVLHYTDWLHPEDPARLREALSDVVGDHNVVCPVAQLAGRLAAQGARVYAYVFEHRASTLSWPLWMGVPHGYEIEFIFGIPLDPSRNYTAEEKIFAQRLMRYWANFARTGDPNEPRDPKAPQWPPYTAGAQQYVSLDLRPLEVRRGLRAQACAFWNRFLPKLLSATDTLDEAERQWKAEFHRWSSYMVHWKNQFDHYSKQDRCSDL

Cc1ccc2c(c1)C1CN(C)CCC1N2 (stereo unspecified)
active: Potency [13] 4.25 µM
inactive: activity change, negative = cytotoxicity [1] -7.69% [at 19 µM] | caspase activation [2] -1.19% [at 19 µM] | activity change, negative = cytotoxicity [3] -2.08% [at 19 µM] | caspase-3/7 activation [4] -0.28% [at 19 µM] | activity change, negative = cytotoxicity [5] -0.14% [at 19 µM] | activation [6] -3.35% [at 19 µM] | max activation [7] 1.15% | Potency [8] | Potency [9] | activity, negative = inhibition [10] -0.458% [at 23.6 µM] | activity change, negative = inhibition [11] 0.554% [at 23.6 µM] | activity change, negative = inhibition [12] -0.336% [at 23.6 µM] | activity change, negative = inhibition [14] -12.5% [at 23.6 µM] | activity change, negative = inhibition [15] 0.693% [at 23.6 µM] | activity change, negative = inhibition [16] -9.94% [at 15.8 µM] | activity change, negative = inhibition [17] 8.41% [at 23.6 µM]

C=C(C)[C@H]1CN[C@H](C(=O)O)[C@H]1CC(=O)O
inactive: Potency [1] | outcome [2] | Potency [3] | outcome [4] | Potency [5] | Potency [6] | max activation [7] -1.12% | Potency [8] | Potency [9] | Potency [11] | Potency [18] | Potency [12] | Potency [13] | Potency [14] | Potency [19] | Potency [16] | Potency [17]

ClCC1CO1 (stereo unspecified)
active: Potency [14] 24.3 µM
inactive: Potency [1] | outcome [2] | Potency [3] | outcome [4] | Potency [5] | Potency [6] | max activation [7] -3.74% | Potency [8] | Potency [9] | Potency [10] | Potency [11] | Potency [18] | Potency [12] | Potency [13] | Potency [15] | Potency [19] | Potency [16] | Potency [17]

CCCCCCC(=O)CCCCCC/C=C/C[C@@H](O)[C@H](O)[C@@](N)(CO)C(=O)O
inactive: activity change, negative = cytotoxicity [1] 6.98% [at 19 µM] | caspase activation [2] 0.643% [at 19 µM] | activity change, negative = cytotoxicity [3] 4.97% [at 19 µM] | caspase-3/7 activation [4] 2.67% [at 19 µM] | activity change, negative = cytotoxicity [5] 5.08% [at 19 µM] | activation [6] -4.6% [at 19 µM] | max activation [7] -5.78% | Potency [8] | Potency [9] | activity, negative = inhibition [10] 0.986% [at 23.6 µM] | activity change, negative = inhibition [18] -0.579% [at 23.8 µM] | activity change, negative = inhibition [12] -0.169% [at 23.6 µM] | activity change, negative = inhibition [13] -0.222% [at 23.6 µM] | activity change, negative = inhibition [14] 14.2% [at 23.6 µM] | activity change, negative = inhibition [15] 9.38% [at 23.6 µM] | activity change, negative = inhibition [19] -0.0703% [at 23.6 µM] | activity change, negative = inhibition [16] 0.803% [at 15.8 µM] | activity change, negative = inhibition [17] 24.6% [at 23.6 µM]

CNC(=O)NC(O)C(Cl)(Cl)Cl (stereo unspecified)
inactive: Potency [1] | outcome [2] | Potency [3] | outcome [4] | Potency [5] | Potency [6] | max activation [7] -4.06% | Potency [8] | Potency [9] | Potency [10] | Potency [11] | Potency [18] | Potency [12] | Potency [13] | Potency [14] | Potency [15] | Potency [19] | Potency [16]

NCCOS(=O)(=O)O
inactive: Potency [1] | outcome [2] | Potency [3] | outcome [4] | Potency [5] | Potency [6] | Potency [10] | Potency [11] | Potency [18] | Potency [12] | Potency [13] | Potency [14] | Potency [15] | Potency [19] | Potency [16] | Potency [17]

C=CCc1cc(OC)c2c(c1)OCO2
active: Potency [6] 36 µM | Potency [13] 23.5 µM | Potency [14] 59 µM | Potency [15] 37.2 µM | Potency [19] 1.87 µM | Potency [17] 4.69 µM
inactive: Potency [1] | outcome [2] | Potency [3] | outcome [4] | Potency [5] | Potency [10] | Potency [11] | Potency [18] | Potency [12] | Potency [16]

Reference: PubChem BioAssay (Tox21)
